{"source": "PubChem BioAssay (Tox21)", "note": "Records with an inconclusive call do not appear. Values without a mark were called inactive. Calls follow the shape of the full dose curve. % is scaled to controls: 0 for no effect and ±100 for the full control effect."}
{"target": "Thyrotropin receptor (Homo sapiens) (UniProt P16473)", "sequence (P16473 whole entry, looked up)": "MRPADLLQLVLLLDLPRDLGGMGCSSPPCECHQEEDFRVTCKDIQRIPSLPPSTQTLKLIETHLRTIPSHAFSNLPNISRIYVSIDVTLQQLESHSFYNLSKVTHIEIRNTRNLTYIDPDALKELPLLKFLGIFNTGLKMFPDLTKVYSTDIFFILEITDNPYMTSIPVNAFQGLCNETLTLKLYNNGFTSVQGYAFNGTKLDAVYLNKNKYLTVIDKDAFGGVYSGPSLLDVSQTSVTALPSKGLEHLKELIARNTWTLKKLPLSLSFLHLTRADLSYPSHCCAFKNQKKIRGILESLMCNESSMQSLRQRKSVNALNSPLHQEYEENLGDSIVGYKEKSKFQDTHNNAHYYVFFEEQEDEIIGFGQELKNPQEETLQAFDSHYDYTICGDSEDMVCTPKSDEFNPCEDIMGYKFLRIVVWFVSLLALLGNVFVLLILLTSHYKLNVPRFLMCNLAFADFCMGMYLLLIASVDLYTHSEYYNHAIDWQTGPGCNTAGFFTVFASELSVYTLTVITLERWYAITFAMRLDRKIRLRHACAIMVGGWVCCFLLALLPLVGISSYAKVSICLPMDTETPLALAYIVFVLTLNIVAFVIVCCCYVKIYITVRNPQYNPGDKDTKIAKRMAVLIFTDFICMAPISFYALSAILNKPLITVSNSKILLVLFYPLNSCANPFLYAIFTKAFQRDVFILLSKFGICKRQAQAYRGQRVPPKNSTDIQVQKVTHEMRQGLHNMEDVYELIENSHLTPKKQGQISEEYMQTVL", "test": "qHTS assay to identify small molecule antagonists of the thyroid stimulating hormone receptor (TSHR) signaling pathway (AID 1259385); also: nearly all actives have a fitted effect of over 20% in size", "conditions": "TSHR-HEK293 cAMP HTRF, TSH-stimulated antagonist mode; series mostly up to 92.4 µM; activity change, negative = inhibition: at the top concentration", "description": "U.S. Tox21 Program National Center for Advancing Translational Sciences [NCATS] NIH Chemical Genomics Center [NCGC] U.S. Environmental Protection Agency [EPA] National Institutes of Environmental Health Sciences [NIEHS] National Toxicology Program [NTP] U.S. Food and Drug Administration [FDA] Tox21 Assay Overview: TSHR is the receptor for thyrotropin (thyroid stimulating hormone or TSH), a member of the glycoprotein hormone family. TSH is released by the anterior pituitary gland and is the main regulator of thyroid gland growth and development. Upon binding circulating thyrotropin, a G-protein signal cascade activates adenylyl cyclase and […] cAMP concentration is increased. cAMP is a key second messenger involved extensively in cellular signal transduction pathways associated with the majority of G-protein coupled receptors (GPCRs). The activation of these GPCRs by neurotransmitters, lipids, nucleotides, peptides and hormones results in the activation or the inhibition of plasma membrane-bound adenylate cyclase through heterotrimeric G-proteins. A cell-based TSHR assay can be used to screen chemical compounds that modulate TSHR either in agonist or antagonist mode.\nTox21 Assay Protocol Summary: TSHR-Hek293 cells were dispensed at 800 cells/4uL/well in 1536-well white plates using a Multidrop dispenser. After the assay plates were incubated at a 37C/5% CO2 incubator for 18 hrs, 23 nL of compounds dissolved in DMSO, positive controls or DMSO only was transferred to the assay plate by a pin tool, followed by 1 ul medium containing Ro20-1724. For the antagonist mode screening, 1 uL of TSH was added on the top of the cell/compound mixtures to achieve a final agonist concentration of 1.5 ng/mL. After 30 min of incubation at room temperature, 2.5 ul/well of cAMP-d2 and 2.5 ul/well of anti-cAMP-cryptate were added respectively into the assay plates using a Flying Reagent Dispenser. The plates were incubated at room temperature for 1 hr. The fluorescence intensity in the plates was measured using an Envision plate reader. Each test compound was measured at 15 concentrations and in triplicates."}
{"molecule": "CC(=C(CCOC(=O)C(C)C)SSC(CCOC(=O)C(C)C)=C(C)N(C=O)Cc1cnc(C)nc1N)N(C=O)Cc1cnc(C)nc1N", "activity change, negative = inhibition": "-6.16% [at 42.5 µM]"}
{"molecule": "CN=C(NC#N)Nc1ccc(C2=NNC(=O)CC2C)cc1", "note": "(stereo not given)", "activity change, negative = inhibition": "4.59% [at 42.5 µM]"}
{"molecule": "CCOC(=O)[C@H](CCc1ccccc1)N[C@@H](C)C(=O)N1C(=O)N(C)C[C@H]1C(=O)O", "activity change, negative = inhibition": "6.45% [at 42.5 µM]"}
{"molecule": "CC(C)(C)c1nnc(NS(=O)(=O)c2ccc(N)cc2)s1", "activity change, negative = inhibition": "2.88% [at 42.5 µM]"}
{"molecule": "NS(=O)(=O)c1cc2c(cc1Cl)CN(C1CCCCC1)C2=O", "activity change, negative = inhibition": "-3.77% [at 42.5 µM]"}
{"molecule": "C=Cc1ccccn1", "activity change, negative = inhibition": "3.12%"}
{"molecule": "O=S(=O)(O)c1ccc2cc(O)c(S(=O)(=O)O)cc2c1", "activity change, negative = inhibition": "-1.09%"}
{"molecule": "CC(C)(C)c1n[nH]c(=S)n(N)c1=O", "activity change, negative = inhibition": "-1.45%"}
{"molecule": "CCCCOCCOC(=O)COc1nc(Cl)c(Cl)cc1Cl", "activity change, negative = inhibition": "-5.7%"}
{"molecule": "Cc1ccc2c(c1)OCC(=O)CO2", "activity change, negative = inhibition": "3.47%"}
{"molecule": "CCO[Si](CCCS)(OCC)OCC", "activity change, negative = inhibition": "1.45%"}
{"molecule": "C[Si](C)(C)C", "activity change, negative = inhibition": "2.8%"}
{"molecule": "CCC(C=O)CC", "activity change, negative = inhibition": "1.16%"}
{"molecule": "C=COCCOCCOCCOC=C", "activity change, negative = inhibition": "2.23%"}
{"molecule": "O=C(CCN1CCN(CCO)CC1)N1c2ccccc2Sc2ccc(C(F)(F)F)cc21", "activity change, negative = inhibition": "1.26% [at 42.5 µM]"}
{"molecule": "CC(CO)c1ccccc1", "note": "(stereo not given)", "activity change, negative = inhibition": "0.222%"}
{"molecule": "BrCc1cccc(Oc2ccccc2)c1", "activity change, negative = inhibition": "-0.154%"}
{"molecule": "Cc1ccc2ccc(Cl)cc2n1", "activity change, negative = inhibition": "1.85% [at 42.5 µM]"}
{"molecule": "CC(CN)CC(C)(C)CCN", "note": "(stereo not given)", "activity change, negative = inhibition": "1.48% [at 240 µM]"}
{"molecule": "C[C@@H]1O[C@@H](O[C@@H]2[C@@H](O)[C@H](OCCc3ccc(O)c(O)c3)O[C@H](CO[C@@H]3O[C@H](CO)[C@@H](O)[C@H](O)[C@H]3O)[C@H]2OC(=O)/C=C/c2ccc(O)c(O)c2)[C@H](O)[C@H](O)[C@H]1O", "activity change, negative = inhibition": "0.197%"}
{"molecule": "CC(C)(C)OC(=O)c1ccc(O)cc1", "activity change, negative = inhibition": "-1.04%"}
{"molecule": "CN(C)CCOCCO", "activity change, negative = inhibition": "0.291%"}
{"molecule": "CC(C)(C)c1cc(CCC(=O)NN)cc(C(C)(C)C)c1O", "activity change, negative = inhibition": "-0.355%"}
{"molecule": "CCn1ccc(NS(=O)(=O)c2ccc(N)cc2)nc1=O", "activity change, negative = inhibition": "3.69% [at 42.5 µM]"}
{"molecule": "Cc1cc2cc3c(C)cc(=O)oc3c(C)c2o1", "activity change, negative = inhibition": "0.0212% [at 42.5 µM]"}
{"molecule": "Cc1cc(C(C)(C)C)c(O)c(C)c1CC1=NCCN1", "activity change, negative = inhibition": "1.04% [at 42.5 µM]"}
{"molecule": "CCN1CCc2nc(N)oc2CC1", "activity change, negative = inhibition": "0.0742% [at 42.5 µM]"}
{"molecule": "N[C@@H](CCC(=O)N[C@@H](CS)C(=O)NCC(=O)O)C(=O)O", "activity change, negative = inhibition": "6.72% [at 19 µM]"}
{"molecule": "O=C1O[C@@H]2[C@@H](O)[C@H](O)O[C@@H]2[C@H]1O", "activity change, negative = inhibition": "0.484%"}
{"molecule": "Cc1ccccc1N=O", "activity change, negative = inhibition": "2.01%"}
{"molecule": "CC1=C(C(=O)O)N2C(=O)[C@@H](NC(=O)[C@H](N)c3ccc(O)cc3)[C@H]2SC1", "activity change, negative = inhibition": "1.03% [at 42.5 µM]"}
{"molecule": "CCCCCCCCOS(=O)(=O)O", "activity change, negative = inhibition": "-0.244%"}
{"molecule": "COc1cc(N)ccc1C", "activity change, negative = inhibition": "-1.56%"}
{"molecule": "CC(=O)NCCCCCC(=O)O", "activity change, negative = inhibition": "0.282% [at 42.5 µM]"}
{"molecule": "O=S(=O)(O)CCN1CCN(CCO)CC1", "activity change, negative = inhibition": "-0.2%"}
{"molecule": "CC(C)CC(C)CC(C)CC(C)COC(=O)c1ccccc1C(=O)OCC(C)CC(C)CC(C)CC(C)C", "note": "(stereo not given)", "activity change, negative = inhibition": "1.93%"}
{"molecule": "CNS(=O)(=O)CCc1ccc2[nH]cc(C3CCN(C)CC3)c2c1", "activity change, negative = inhibition": "1.14% [at 42.5 µM]"}
{"molecule": "COCCOCCOCCOCCO", "activity change, negative = inhibition": "0.0959%"}
{"molecule": "Cc1ccc(C=O)cc1C", "activity change, negative = inhibition": "0.943%"}
{"molecule": "CCCCOC(=O)c1ccccc1", "activity change, negative = inhibition": "-0.899%"}
